Structures can show the parent of a compound that is named as a salt.

One test has as its system U-2932. Put plainly: growth inhibition by drug plus 177Lu-lilotomab satetraxetan (1 - RLU/untreated control) (fraction); higher = stronger inhibition. The following applies: 10 nM; time (day): 6; 177Lu-lilotomab satetraxetan 1 ug/ml. In a few lines: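 RIVA or U-2932 cells were left untreated or pretreated for 18 h with a radiolabelled anti-CD37 antibody conjugate (~600 MBq/mg) at 0.5 µg/ml for RIVA or 1 µg/ml for U-2932. The cells were then washed and seeded at 3,000 cells/well on plates pre-printed with the Selleck Cambridge Cancer Compound library, dosed at 10/100 nM for RIVA and 10/1,000 nM for U-2932. From day 3, RealTime-Glo luminescence was read daily after 1 h at 37°C. Growth inhibition was taken as one minus RLU over the mean of the untreated no-drug wells, of which there were 48 per plate.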
Take `CCc1c2c(nc3ccc(OC(=O)N4CCC(N5CCCCC5)CC4)cc13)-c1cc3c(c(=O)n1C2)COC(=O)[C@]3(O)CC` [Irinotecan HCl Trihydrate (Campto)]: the “growth inhibition by drug plus 177Lu-lilotomab satetraxetan” value (from here on “growth inhibition”) is 0.118.

As to `S=C(NCc1ccc2c(c1)OCO2)N1CCN(c2ncnc3c2oc2ccccc23)CC1` [Amuvatinib (MP-470)], the “growth inhibition” value turned out to be 0.177.

In the case of `COc1ccc2c3n(c(=NC(=O)c4cccnc4)nc2c1OC)CCN3`, the “growth inhibition” value came out at 0.178.

Turning to `C#Cc1cccc(Nc2ncnc3cc(OCCOC)c(OCCOC)cc23)c1` [Erlotinib HCl], the “growth inhibition” value is 0.267.

In the case of `Cc1ccc(-c2cc(C(F)(F)F)nn2-c2ccc(S(N)(=O)=O)cc2)cc1` [Celecoxib], the “growth inhibition” value was determined as 0.161.

Consider `N#CC[C@H](C1CCCC1)n1cc(-c2ncnc3[nH]ccc23)cn1`, for which the “growth inhibition” value came to 0.112.

Regarding `CCc1cncnc1N1CCN(Cc2nc3ccc(C(F)(F)F)cc3[nH]2)CC1`, the “growth inhibition” value was 0.0627.

With `CCN(CC)C(=S)SSC(=S)N(CC)CC` [Disulfiram (Antabuse)], the “growth inhibition” value came to 0.0837.

On to `CC(C)[C@H](C(=O)Nc1ccc(C(=O)NO)cc1)c1ccccc1`, for which the “growth inhibition” value was found to be 0.152.

With `CC(=O)O[C@]1(C(C)=O)CC[C@H]2[C@@H]3C=C(C)C4=CC(=O)CC[C@]4(C)[C@H]3CC[C@@]21C` [Megestrol Acetate], the “growth inhibition” value turned out to be 0.12.

On to `COc1cc2ncnc(Nc3cccc(Br)c3)c2cc1OC`, for which the “growth inhibition” value worked out at 0.0642.

`N#Cc1ccc(C(c2ccc(C#N)cc2)n2cncn2)cc1` [Letrozole]: the “growth inhibition” value came to 0.00121.

Regarding `CC(=O)c1c(C)c2cnc(Nc3ccc(N4CCNCC4)cn3)nc2n(C2CCCC2)c1=O`, the “growth inhibition” value stood at 0.0699.

Take `COc1cccc2c1C(=O)c1c(O)c3c(c(O)c1C2=O)C[C@@](O)(C(=O)CO)C[C@@H]3O[C@H]1C[C@H](N)[C@H](O)[C@H](C)O1` [Doxorubicin (Adriamycin)]: the “growth inhibition” value was determined as 0.687.

Consider `CC(C)(C)c1[nH]cnc1/C=c1\[nH]c(=O)/c(=C/c2ccccc2)[nH]c1=O` [NPI-2358 (Plinabulin)], for which the “growth inhibition” value came to 0.213.

In the case of `COc1cc(Nc2ncc3c(n2)-c2ccc(Cl)cc2C(c2c(F)cccc2OC)=NC3)ccc1C(=O)O` [MLN8237 (Alisertib)], the “growth inhibition” value stood at 0.126.

In the case of `O=c1[nH]cc(F)c(=O)[nH]1` [Adrucil (Fluorouracil)], the “growth inhibition” value is 0.0335.

Consider `CC(C)c1ccc(Cn2ccc3c4c(N)nc(NC5CC5)nc4ccc32)cc1`, for which the “growth inhibition” value amounted to 0.274.

For the compound `CC/C(=C(\c1ccccc1)c1ccc(OCCN(C)C)cc1)c1ccccc1` [Tamoxifen Citrate (Nolvadex)], the “growth inhibition” value came out at 0.206.

As to `Cn1cc(C2=C(c3ccc(Cl)cc3Cl)C(=O)NC2=O)c2ccccc21`, the “growth inhibition” value is -0.0529.

For the compound `c1ccc(-c2nn3c(c2-c2ccnc4cc(OCCN5CCOCC5)ccc24)CCC3)nc1`, the “growth inhibition” value worked out at 0.155.

As to `O=C(NCCS(=O)(=O)c1ccc(C(F)(F)F)cn1)c1ccc(Cl)cc1`, the “growth inhibition” value came out at 0.0664.

Take `Cc1ccc(S(=O)(=O)C=CC#N)cc1`: the “growth inhibition” value was 0.0948.

As to `CCC1=C[C@@H]2CN(C1)Cc1c([nH]c3ccccc13)[C@@](C(=O)OC)(c1cc3c(cc1OC)N(C)[C@H]1[C@@](O)(C(=O)OC)[C@H](OC(C)=O)[C@]4(CC)C=CCN5CC[C@]31[C@@H]54)C2` [Vinorelbine (Navelbine)], the “growth inhibition” value was determined as 0.621.

In the case of `Cc1cc(Nc2cc(N3CCN(C)CC3)nc(/C=C/c3ccccc3)n2)n[nH]1`, the “growth inhibition” value was -0.0149.

Take `CN(N=O)C(=O)N[C@@H](C=O)[C@@H](O)[C@H](O)[C@H](O)CO` [Streptozotocin (Zanosar)]: the “growth inhibition” value was found to be 0.118.

The test is the same for the next values; noted with them: 1000 nM; time (day): 3; 177Lu-lilotomab satetraxetan 1 ug/ml.
For the compound `COc1ccc(S(=O)(=O)Nc2cccnc2Nc2ccc(O)cc2)cc1`, the “growth inhibition” value was 0.896.

As to `C[C@]12CCC(=O)C=C1CC[C@@H]1[C@@H]2[C@@H](O)C[C@@]2(C)[C@H]1CC[C@]2(O)C(=O)CO` [Hydrocortisone (Cortisol)], the “growth inhibition” value amounted to 0.281.

For `COc1cc(OC2CCN(C)CC2)ccc1Nc1ncc2c(n1)n(C1CCCC1)c(=O)n2C`, the “growth inhibition” value was -0.121.

Turning to `Nc1nc(F)nc2c1ncn2[C@@H]1O[C@H](CO)[C@@H](O)[C@@H]1O` [Fludarabine (Fludara)], the “growth inhibition” value was found to be 0.00481.

In the case of `Nc1nc(Nc2ccc(S(N)(=O)=O)cc2)nn1C(=O)c1c(F)cccc1F`, the “growth inhibition” value turned out to be 0.452.

`Nc1ncn([C@@H]2O[C@H](CO)[C@@H](O)[C@H]2O)c(=O)n1` [Azacitidine (Vidaza)]: the “growth inhibition” value was -0.0673.

With `COc1cc2nccc(Oc3ccc(NC(=O)NC4CC4)c(Cl)c3)c2cc1C(N)=O` [E7080 (Lenvatinib)], the “growth inhibition” value was -0.0775.

Turning to `Nc1ccn([C@@H]2O[C@H](CO)[C@@H](O)[C@@H]2O)c(=O)n1` [Cytarabine], the “growth inhibition” value was determined as 0.688.

Turning to `Nc1cccc2c1C(=O)N(C1CCC(=O)NC1=O)C2=O` (centres undefined) [Pomalidomide], the “growth inhibition” value was 0.233.

`CN(C)c1nc(N(C)C)nc(N(C)C)n1` [Altretamine (Hexalen)]: the “growth inhibition” value is -0.101.

Consider `Cc1[nH]c(/C=C2\C(=O)Nc3ccc(S(=O)(=O)N(C)c4cccc(Cl)c4)cc32)c(C)c1C(=O)N1CCN(C)CC1`, for which the “growth inhibition” value is -0.011.

As to `O=C(O[C@@H]1Cc2c(O)cc(O)cc2O[C@@H]1c1cc(O)c(O)c(O)c1)c1cc(O)c(O)c(O)c1` [(-)-Epigallocatechin gallate], the “growth inhibition” value stood at 0.0188.

For the compound `CCc1c2c(nc3ccc(OC(=O)N4CCC(N5CCCCC5)CC4)cc13)-c1cc3c(c(=O)n1C2)COC(=O)[C@]3(O)CC` [Irinotecan HCl Trihydrate (Campto)], the “growth inhibition” value turned out to be 0.839.

Take `S=C(NCc1ccc2c(c1)OCO2)N1CCN(c2ncnc3c2oc2ccccc23)CC1` [Amuvatinib (MP-470)]: the “growth inhibition” value turned out to be 0.465.

As for `COc1ccc2c3n(c(=NC(=O)c4cccnc4)nc2c1OC)CCN3`, the “growth inhibition” value was 0.192.

`C#Cc1cccc(Nc2ncnc3cc(OCCOC)c(OCCOC)cc23)c1` [Erlotinib HCl]: the “growth inhibition” value was 0.712.

As to `Cc1ccc(-c2cc(C(F)(F)F)nn2-c2ccc(S(N)(=O)=O)cc2)cc1` [Celecoxib], the “growth inhibition” value was -0.109.

With `N#CC[C@H](C1CCCC1)n1cc(-c2ncnc3[nH]ccc23)cn1`, the “growth inhibition” value was -0.166.

`CCc1cncnc1N1CCN(Cc2nc3ccc(C(F)(F)F)cc3[nH]2)CC1`: the “growth inhibition” value is -0.00879.

Regarding `CCN(CC)C(=S)SSC(=S)N(CC)CC` [Disulfiram (Antabuse)], the “growth inhibition” value is 0.981.

Turning to `CC(C)[C@H](C(=O)Nc1ccc(C(=O)NO)cc1)c1ccccc1`, the “growth inhibition” value stood at 0.961.

In the case of `CC(=O)O[C@]1(C(C)=O)CC[C@H]2[C@@H]3C=C(C)C4=CC(=O)CC[C@]4(C)[C@H]3CC[C@@]21C` [Megestrol Acetate], the “growth inhibition” value was determined as 0.044.

As to `COc1cc2ncnc(Nc3cccc(Br)c3)c2cc1OC`, the “growth inhibition” value is -0.0997.

On to `N#Cc1ccc(C(c2ccc(C#N)cc2)n2cncn2)cc1` [Letrozole], for which the “growth inhibition” value was -0.131.

Turning to `CC(=O)c1c(C)c2cnc(Nc3ccc(N4CCNCC4)cn3)nc2n(C2CCCC2)c1=O`, the “growth inhibition” value was -0.111.

In the case of `COc1cccc2c1C(=O)c1c(O)c3c(c(O)c1C2=O)C[C@@](O)(C(=O)CO)C[C@@H]3O[C@H]1C[C@H](N)[C@H](O)[C@H](C)O1` [Doxorubicin (Adriamycin)], the “growth inhibition” value came out at 0.979.

In the case of `CC(C)(C)c1[nH]cnc1/C=c1\[nH]c(=O)/c(=C/c2ccccc2)[nH]c1=O` [NPI-2358 (Plinabulin)], the “growth inhibition” value was 0.968.

As to `COc1cc(Nc2ncc3c(n2)-c2ccc(Cl)cc2C(c2c(F)cccc2OC)=NC3)ccc1C(=O)O` [MLN8237 (Alisertib)], the “growth inhibition” value came to 0.21.

Turning to `O=c1[nH]cc(F)c(=O)[nH]1` [Adrucil (Fluorouracil)], the “growth inhibition” value came out at 0.0514.

In the case of `CC(C)c1ccc(Cn2ccc3c4c(N)nc(NC5CC5)nc4ccc32)cc1`, the “growth inhibition” value worked out at 0.982.

With `CC/C(=C(\c1ccccc1)c1ccc(OCCN(C)C)cc1)c1ccccc1` [Tamoxifen Citrate (Nolvadex)], the “growth inhibition” value is 0.075.

With `Cn1cc(C2=C(c3ccc(Cl)cc3Cl)C(=O)NC2=O)c2ccccc21`, the “growth inhibition” value turned out to be 0.0138.

Take `c1ccc(-c2nn3c(c2-c2ccnc4cc(OCCN5CCOCC5)ccc24)CCC3)nc1`: the “growth inhibition” value is -0.0195.

As to `O=C(NCCS(=O)(=O)c1ccc(C(F)(F)F)cn1)c1ccc(Cl)cc1`, the “growth inhibition” value is -0.0112.

Consider `Cc1ccc(S(=O)(=O)C=CC#N)cc1`, for which the “growth inhibition” value was determined as 0.00618.

Consider `CCC1=C[C@@H]2CN(C1)Cc1c([nH]c3ccccc13)[C@@](C(=O)OC)(c1cc3c(cc1OC)N(C)[C@H]1[C@@](O)(C(=O)OC)[C@H](OC(C)=O)[C@]4(CC)C=CCN5CC[C@]31[C@@H]54)C2` [Vinorelbine (Navelbine)], for which the “growth inhibition” value is 0.975.

For the compound `Cc1cc(Nc2cc(N3CCN(C)CC3)nc(/C=C/c3ccccc3)n2)n[nH]1`, the “growth inhibition” value amounted to 0.048.

Consider `CN(N=O)C(=O)N[C@@H](C=O)[C@@H](O)[C@H](O)[C@H](O)CO` [Streptozotocin (Zanosar)], for which the “growth inhibition” value was -0.0995.

For the origin of these results see the supplement of paper PMC6897291.
